These results are taken from PubChem BioAssay (NCATS).

Inconclusive results are not listed. Calls of active or inactive are those of the source. Unless noted, calls come from the whole dose curve; as a rule, active = well fitted curve in the direction sought with a large enough effect; inconclusive = small, poorly fitted or top-dose-only effect, or another doubt; inactive = no such curve, though single readings can be large; an effect the other way counts as inactive or inconclusive.

For assay [1], the target named is Catechol O-methyltransferase (Homo sapiens) (UniProt P21964). Kind of assay: Confirmatory Screen for Target Class Profiling of Small Molecule Inhibitors of Methyltransferases (AID 1745852; calls by dose curve; for activity change, negative = inhibition: % is set by controls: 0 for no effect and ±100 for the full control effect). Conditions: MTase-Glo luminescence, SAH detection, recombinant enzyme; measured here: COMT max response; stronger effect = lower value.
Chain of Catechol O-methyltransferase (Homo sapiens) (P21964 whole entry, looked up): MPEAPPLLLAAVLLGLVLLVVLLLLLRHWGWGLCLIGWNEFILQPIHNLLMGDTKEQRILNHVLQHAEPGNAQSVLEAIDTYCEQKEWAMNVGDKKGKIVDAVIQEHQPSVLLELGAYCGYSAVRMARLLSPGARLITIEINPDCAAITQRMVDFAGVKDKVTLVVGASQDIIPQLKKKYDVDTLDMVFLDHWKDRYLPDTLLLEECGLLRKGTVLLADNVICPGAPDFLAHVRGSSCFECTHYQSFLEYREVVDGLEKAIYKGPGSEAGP
Assay [2] concerns the target Guanidinoacetate N-methyltransferase (Homo sapiens) (UniProt Q14353). The description is as above. Conditions: MTase-Glo luminescence, SAH detection, recombinant enzyme; activity change, negative = inhibition: at 57.3 µM (top of the series) unless noted; series mostly up to 57.3 µM.
In assay [3] the target is Nicotinamide N-methyltransferase (Homo sapiens) (UniProt P40261). The description is as above. Conditions: MTase-Glo luminescence, SAH detection, recombinant enzyme; measured here: NNMT max response; stronger effect = lower value.
Chain of Nicotinamide N-methyltransferase (Homo sapiens) (P40261 whole entry, looked up): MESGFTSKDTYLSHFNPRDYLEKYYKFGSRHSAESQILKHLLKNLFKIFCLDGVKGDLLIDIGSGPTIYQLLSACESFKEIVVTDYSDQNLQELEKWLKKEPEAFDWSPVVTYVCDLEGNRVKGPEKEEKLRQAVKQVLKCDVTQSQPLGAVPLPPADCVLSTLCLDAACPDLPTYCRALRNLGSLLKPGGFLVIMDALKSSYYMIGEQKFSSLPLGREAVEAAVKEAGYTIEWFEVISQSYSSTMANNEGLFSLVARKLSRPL
Assay [4] deals with Phenylethanolamine N-methyltransferase (Homo sapiens) (UniProt P11086). Described as above. Conditions: MTase-Glo luminescence, SAH detection, recombinant enzyme; measured here: PNMT max response; stronger effect = lower value.
Chain of Phenylethanolamine N-methyltransferase (Homo sapiens) (P11086 whole entry, looked up): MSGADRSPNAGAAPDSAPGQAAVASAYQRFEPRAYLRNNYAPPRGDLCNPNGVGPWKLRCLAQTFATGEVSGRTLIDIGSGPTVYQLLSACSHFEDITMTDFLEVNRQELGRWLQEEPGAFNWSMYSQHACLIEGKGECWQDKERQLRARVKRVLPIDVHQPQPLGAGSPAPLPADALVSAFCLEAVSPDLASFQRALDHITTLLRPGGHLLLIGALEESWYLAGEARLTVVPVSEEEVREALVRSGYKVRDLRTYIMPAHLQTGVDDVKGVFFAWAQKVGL
The nature of assay [5]: Counterscreen for APE1 Inhibitors: Fluorescent Dye Displacement Validation Assay (AID 1707).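 Note: plate controls were ThO with dsDNA and no compound for no effect and ThO without dsDNA for full effect.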 Conditions: fluorescent dye displacement from DNA; series mostly up to 57.1 µM. An outline of the steps: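 Compounds are scored by their ability to displace Thiazole Orange (250 nM) from a 50 nM TAMRA-tagged duplex bearing a tetrahydrofuran abasic site. Buffer is 50 mM Tris-HCl pH7.5, 50mM NaCl, 2 mM MgCl2, 0.01% Tween-20.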
(In general: The purpose of a counterscreen is to sort out artefacts and off-target activity.)

For assay [6], the target named is Endonuclease 4 (Escherichia coli (strain K12)) (UniProt P0A6C1). The assay can be described thus: Counterscreen for APE1 Inhibitors: qHTS Validation Assay for Inhibitors of Endonuclease IV (AID 1708). Note: % is set by controls: 0 for no effect and ±100 for the full control effect. Conditions: E. coli endonuclease IV, DNA cleavage fluorescence; series mostly up to 57.1 µM. An outline of the steps:
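Cleavage of a quenched abasic-site DNA duplex (50 nM, 5'-TAMRA, 3'-BHQ-2) by 2 nM enzyme is followed as fluorescence increase. Compounds are preincubated with enzyme 15 min at room temperature before substrate addition.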

Assay [7] is described as follows: qHTS for differential inhibitors of proliferation of Plasmodium falciparum line 7G8 (AID 1815).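 Note: potency is the fitted concentration of half-maximal effect; parasite growth measured after three days of incubation.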 Conditions: Plasmodium falciparum 7G8 proliferation inhibition; series mostly up to 28.7 µM.
Assay [8] in a line: qHTS for differential inhibitors of proliferation of Plasmodium falciparum line Dd2 (AID 1882).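 Note: compound exposure of 72 h on infected erythrocytes; plate controls were DMSO vehicle for no effect and 0.29 µM artemisinin for full effect; nearly all actives have a fitted effect of over 65% in size.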 Conditions: Potency: Plasmodium falciparum Dd2 proliferation inhibition; series mostly up to 28.7 µM. An outline of the steps: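 SYBR Green I DNA fluorescence read-out, ex 485/em 535 nm. Signals were normalized to 0.29 uM artemisinin and DMSO wells, then corrected using vehicle-only plates flanking each stack. Parasite growth ran 72 h in erythrocytes before lysis.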

Assay [9] can be described thus: qHTS for differential inhibitors of proliferation of Plasmodium falciparum line W2 (AID 1883).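 Note: potency is the fitted concentration of half-maximal effect; parasites grown with compound for 72 h before lysis and staining.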 Conditions: Potency: Plasmodium falciparum W2 proliferation inhibition; series mostly up to 28.7 µM. Background: In qHTS, concentration-response curves come from the screen itself.
Assay [10] has as its target ATP-dependent DNA helicase Q1 (Homo sapiens) (UniProt P46063). Kind of assay: qHTS Validation Assay for Inhibitors of RecQ-Like Dna Helicase 1 (RECQ1) (AID 2353).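 Note: plate controls were DMSO vehicle for no effect and enzyme-free control for full effect.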 Conditions: recombinant RECQ1 helicase DNA unwinding assay; series mostly up to 25.6 µM. An outline of the steps:
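50 nM RECQ1T1 preincubated 15 min with compound in Tris pH 8.0 buffer with MgCl2, DTT, Tween-20 and 2.5 ug/ml poly(dI-dC); started with 200 nM TAMRA/BHQ-2 forked duplex and 2 mM ATP. Unwinding read as fluorescence (525/598 nm), two reads 2 h apart.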

The nature of assay [11]: Quantitative high throughput screen for delayed death inhibitors of the malarial parasite plastid, 48 hour incubation (AID 488752). Note: % is set by controls: 0 for no effect and ±100 for the full control effect; nearly all actives have a fitted effect of over 65% in size. Conditions: Plasmodium falciparum growth; series mostly up to 28.7 µM. An outline of the steps:
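Erythrocytes infected with P. falciparum carrying an integrated firefly luciferase reporter (2% hematocrit, 0.1% parasitemia final) were exposed to compounds in RPMI 1640/0.5% Albumax for 48 h at 37 C, 5% CO2. Growth inhibition was scored as reduced luminescence.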

Assay [12] concerns the target M-phase phosphoprotein 8 (Homo sapiens) (UniProt Q99549). The assay can be described thus: qHTS Validation Assay for Inhibitors for MPP8 Chromodomain Interactions with Methylated Histone Tails (AID 488949).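 Note: 50 nM MPP8 with 50 nM peptide preformed then compounds added for 30 min; AlphaScreen signal from MPP8 chromodomain bound to biotinylated H3K9me3 peptide; top concentration of the series differs between compounds; % is set by controls: 0 for no effect and ±100 for the full control effect; nearly all actives have a fitted effect of over 55% in size.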 Conditions: AlphaScreen MPP8 binding to H3K9me3 peptide; series mostly up to 114 µM. An outline of the steps:
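Chemiluminescent proximity assay: histidine-tag capture via nickel acceptor beads, biotin peptide via streptavidin donor beads. Protein and peptide each at 50 nM, pH 7.4, with 30 min incubations at room temperature for complex formation, compound exposure and bead binding.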

Assay [13] addresses Thyrotropin receptor (Homo sapiens) (UniProt P16473). The assay can be described thus: qHTS Assay for Antagonists of the Thyroid Stimulating Hormone Receptor (AID 488980). Note: 0% is about no effect. Conditions: TSHR-expressing cells, cAMP antagonist read-out; series mostly up to 57.5 µM. An outline of the steps:
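Inhibition of TSH-stimulated cAMP accumulation was quantified by homogeneous time-resolved FRET in TSHR-transfected HEK293 cells. Agonist: TSH, 4 nM final (EC80).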

Assay [14] deals with Thyrotropin-releasing hormone receptor (Homo sapiens) (UniProt P34981). The assay can be described thus: qHTS for Small Molecule Agonists and Allosteric Enhancers of Human TRH Receptor: Validation Screen for Agonists (AID 493127;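 active = calcium activation more than 3 SD above the typical response in the agonist read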;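 note: intracellular calcium rise by fluo-8 fluorescence before TRH EC20 addition; 0% is about no effect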). Conditions: TRH receptor agonist cell assay; at 2 µM; stronger effect = higher value. An outline of the steps: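 TRHR-expressing cells were plated overnight in serum-containing medium, then loaded with fluo-8 calcium dye at room temperature for 30 min–1.5 h. After a 10 s baseline, compound was pin-transferred and calcium fluorescence (ex 480/em 530) read kinetically for agonist response.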
Chain of Thyrotropin-releasing hormone receptor (Homo sapiens) (P34981 whole entry, looked up): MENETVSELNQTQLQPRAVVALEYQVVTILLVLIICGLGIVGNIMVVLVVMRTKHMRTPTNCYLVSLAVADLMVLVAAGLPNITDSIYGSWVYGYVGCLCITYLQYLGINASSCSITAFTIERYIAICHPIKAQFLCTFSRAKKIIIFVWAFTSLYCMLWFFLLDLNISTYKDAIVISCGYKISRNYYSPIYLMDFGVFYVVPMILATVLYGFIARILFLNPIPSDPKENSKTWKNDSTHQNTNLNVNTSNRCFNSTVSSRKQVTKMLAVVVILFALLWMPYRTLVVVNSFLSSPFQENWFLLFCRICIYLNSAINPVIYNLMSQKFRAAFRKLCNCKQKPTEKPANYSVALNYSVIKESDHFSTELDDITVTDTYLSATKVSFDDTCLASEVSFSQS

The target of assay [15] is Galactokinase (Homo sapiens) (UniProt P51570). The assay can be described thus: qHTS Validation Assay for Inhibitors of Human Galactokinase (GALK) (AID 493189). Note: 0% is about no effect. Conditions: purified human GALK enzyme activity, qHTS 7-point titration; series mostly up to 57.5 µM. An outline of the steps:
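Enzyme activity is inferred from ATP consumption: human GALK phosphorylates galactose (100 uM) using 35 uM ATP for 1 h at room temperature, and luciferase-based Kinase-Glo Plus reports unconsumed ATP.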

A short description of assay [16]: Validation screen for small molecules that induce DNA re-replication in SW480 colon adenocarcinoma cells (AID 504364). Note: 0% is about no effect. Conditions: DNA re-replication phenotype (high-content imaging); series mostly up to 46.1 µM. An outline of the steps:
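SW480 cells seeded at 250 per well were exposed to compound or DMSO for 48 hr at 37 C, 5% CO2, then stained with Hoechst for 40 min. DNA content per nucleus was imaged (405 nm ex, 500-530 nm em).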

Chain of M-phase phosphoprotein 8 (Homo sapiens) (Q99549 whole entry, looked up): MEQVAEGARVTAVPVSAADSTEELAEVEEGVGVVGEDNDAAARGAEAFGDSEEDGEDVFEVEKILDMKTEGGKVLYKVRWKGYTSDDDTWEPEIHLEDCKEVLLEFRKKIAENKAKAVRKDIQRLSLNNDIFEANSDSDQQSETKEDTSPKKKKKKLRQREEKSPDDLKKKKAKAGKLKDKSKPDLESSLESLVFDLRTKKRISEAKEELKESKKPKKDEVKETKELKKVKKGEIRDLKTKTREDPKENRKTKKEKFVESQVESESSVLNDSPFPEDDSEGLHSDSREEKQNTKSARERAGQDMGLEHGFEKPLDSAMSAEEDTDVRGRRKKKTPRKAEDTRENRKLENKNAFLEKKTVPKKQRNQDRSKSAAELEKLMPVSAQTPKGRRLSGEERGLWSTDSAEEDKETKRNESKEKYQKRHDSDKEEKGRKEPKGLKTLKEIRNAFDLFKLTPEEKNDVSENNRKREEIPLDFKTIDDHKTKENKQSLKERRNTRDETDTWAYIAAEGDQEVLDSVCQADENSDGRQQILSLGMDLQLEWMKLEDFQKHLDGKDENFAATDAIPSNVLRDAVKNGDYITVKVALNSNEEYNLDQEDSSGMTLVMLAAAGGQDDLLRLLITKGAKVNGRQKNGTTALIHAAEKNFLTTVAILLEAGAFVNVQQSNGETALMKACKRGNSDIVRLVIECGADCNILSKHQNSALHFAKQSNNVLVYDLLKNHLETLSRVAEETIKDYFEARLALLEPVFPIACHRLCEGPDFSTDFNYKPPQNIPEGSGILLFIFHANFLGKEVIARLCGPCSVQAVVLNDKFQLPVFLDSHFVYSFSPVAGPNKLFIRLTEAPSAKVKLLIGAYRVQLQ
Chain of Thyrotropin receptor (Homo sapiens) (P16473 whole entry, looked up): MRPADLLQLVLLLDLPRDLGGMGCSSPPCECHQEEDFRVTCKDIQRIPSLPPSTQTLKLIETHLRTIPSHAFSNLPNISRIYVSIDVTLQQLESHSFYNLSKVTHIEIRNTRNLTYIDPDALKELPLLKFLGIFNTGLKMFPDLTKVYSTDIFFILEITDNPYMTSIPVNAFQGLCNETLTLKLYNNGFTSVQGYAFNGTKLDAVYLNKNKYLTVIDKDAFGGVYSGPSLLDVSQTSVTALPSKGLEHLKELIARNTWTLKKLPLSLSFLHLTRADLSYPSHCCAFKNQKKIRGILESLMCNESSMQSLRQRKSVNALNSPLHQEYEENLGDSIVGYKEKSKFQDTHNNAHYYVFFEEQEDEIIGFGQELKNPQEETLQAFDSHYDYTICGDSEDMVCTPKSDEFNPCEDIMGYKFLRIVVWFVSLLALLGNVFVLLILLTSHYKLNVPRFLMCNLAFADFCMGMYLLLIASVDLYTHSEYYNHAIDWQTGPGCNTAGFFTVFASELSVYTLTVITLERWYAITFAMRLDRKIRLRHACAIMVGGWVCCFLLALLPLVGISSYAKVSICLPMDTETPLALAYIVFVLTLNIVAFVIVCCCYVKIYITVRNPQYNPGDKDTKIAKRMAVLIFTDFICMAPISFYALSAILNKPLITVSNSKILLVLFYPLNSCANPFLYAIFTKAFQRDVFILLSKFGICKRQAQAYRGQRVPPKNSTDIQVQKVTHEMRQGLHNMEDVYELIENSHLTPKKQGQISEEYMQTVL
Chain of ATP-dependent DNA helicase Q1 (Homo sapiens) (P46063 whole entry, looked up): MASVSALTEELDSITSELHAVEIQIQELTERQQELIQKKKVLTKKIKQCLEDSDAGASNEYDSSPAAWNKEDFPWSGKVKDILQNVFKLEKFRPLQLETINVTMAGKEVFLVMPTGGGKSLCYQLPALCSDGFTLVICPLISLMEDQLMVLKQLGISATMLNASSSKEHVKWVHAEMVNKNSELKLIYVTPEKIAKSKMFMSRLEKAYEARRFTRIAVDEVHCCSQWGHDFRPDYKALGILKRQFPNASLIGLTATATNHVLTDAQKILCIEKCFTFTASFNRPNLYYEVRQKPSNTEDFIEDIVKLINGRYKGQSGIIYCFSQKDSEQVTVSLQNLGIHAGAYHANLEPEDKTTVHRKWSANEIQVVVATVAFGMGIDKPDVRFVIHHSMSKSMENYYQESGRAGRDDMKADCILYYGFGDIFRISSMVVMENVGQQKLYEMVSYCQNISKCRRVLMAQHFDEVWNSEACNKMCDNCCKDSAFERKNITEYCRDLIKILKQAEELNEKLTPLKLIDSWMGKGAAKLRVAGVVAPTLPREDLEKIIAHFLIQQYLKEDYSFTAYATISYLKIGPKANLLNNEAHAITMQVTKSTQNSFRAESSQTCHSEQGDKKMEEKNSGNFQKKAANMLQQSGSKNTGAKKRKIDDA
Chain of Galactokinase (Homo sapiens) (P51570 whole entry, looked up): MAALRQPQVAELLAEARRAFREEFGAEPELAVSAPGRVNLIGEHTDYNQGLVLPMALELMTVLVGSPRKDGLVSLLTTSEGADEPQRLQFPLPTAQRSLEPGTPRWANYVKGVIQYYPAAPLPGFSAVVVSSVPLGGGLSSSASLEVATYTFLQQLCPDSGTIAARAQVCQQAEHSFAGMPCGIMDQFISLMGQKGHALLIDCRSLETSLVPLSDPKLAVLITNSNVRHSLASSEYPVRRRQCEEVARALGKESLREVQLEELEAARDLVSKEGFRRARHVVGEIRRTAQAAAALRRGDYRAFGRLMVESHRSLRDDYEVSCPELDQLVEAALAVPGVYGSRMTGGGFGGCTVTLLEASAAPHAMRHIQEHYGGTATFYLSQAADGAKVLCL

`CN(C)CC1(O)CCC2(CCN(C(=O)c3cccn3C)CC2)CC1`: the values for the activity in assay [1], in [3] and in assay [4] were 7.38%, 3.1% and 9.04%, respectively. Further, the activity change, negative = inhibition in assay [2] was determined as 3.21%.

In the case of `COc1ncccc1-c1cc2c(ccn2CC2CCN([S+](C)(=O)[O-])CC2)c(N2CCOCC2)n1`, the activity in assay [1] was -8.55%; in assay [3], -94.7%; in assay [4], -10.8%. The activity change, negative = inhibition in assay [2] came to 1.38%.

In the case of `C#C[C@]1(O)CC[C@H]2C3CCC4=Cc5oncc5CC4(C)C3CCC21C` (some centres undefined), the outcome in assay [5], in [10], in assay [13] and in [15] was “inactive” throughout. In addition, the Potency result in assay [6], in assay [8], in assay [11], in [12] and in [16] was “inactive” throughout. In addition, the Potency in [7] and in [9] was 8.91 µM (active) throughout. Also, the activation in assay [14] is 1.44% (inactive).

For the compound `CCOc1c(CN(C)C(=O)Cn2cccc(OC)c2=O)cccc1OC`, the figures for the activity in [1], in assay [3] and in [4] were 0.499%, -3.91% and 0.0949%, respectively. Moreover, the activity change, negative = inhibition in [2] was -5.47%.
